Experimental data: PubChem BioAssay (Tox21)
Records with an inconclusive call do not appear. Active and inactive are the calls of the source. Unless noted, calls follow the shape of the dose curve; as a rule, active = well fitted curve in the direction sought with a large enough effect in the repeat runs; inconclusive = weak or mixed curves; inactive = no such curve, though single readings can be large; an effect the other way counts as inactive or inconclusive.

Experiments:
[1] = qHTS assay to identify small molecule agonists of the estrogen receptor alpha (ER-alpha) signaling pathway in the presence of an antagonist - cell viability counter screen (AID 1259386); also: series mostly up to about 92 µM; nearly all actives have a fitted effect of over 30% in size
How it was run: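 Compounds tested at 15 concentrations for 22 h at 37C alongside 10.0nM (final) ICI-182,780 antagonist, in VM7Luc4E2 cells grown in phenol red-free, charcoal-stripped medium. Viability read by CellTiter-Fluor fluorescence after 1 h reagent incubation.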

[2] = biological target: Progesterone receptor (Homo sapiens) (UniProt P06401); assay: qHTS assay to identify small molecule antagonists of the progesterone receptor (PR) signaling pathway (AID 1346795; active = well fitted inhibition curve with a large enough effect in the signal ratio in the repeat runs, not every such curve was filed as active; the % refers to the signal ratio)
Progesterone receptor (Homo sapiens), sequence (P06401 whole entry, looked up): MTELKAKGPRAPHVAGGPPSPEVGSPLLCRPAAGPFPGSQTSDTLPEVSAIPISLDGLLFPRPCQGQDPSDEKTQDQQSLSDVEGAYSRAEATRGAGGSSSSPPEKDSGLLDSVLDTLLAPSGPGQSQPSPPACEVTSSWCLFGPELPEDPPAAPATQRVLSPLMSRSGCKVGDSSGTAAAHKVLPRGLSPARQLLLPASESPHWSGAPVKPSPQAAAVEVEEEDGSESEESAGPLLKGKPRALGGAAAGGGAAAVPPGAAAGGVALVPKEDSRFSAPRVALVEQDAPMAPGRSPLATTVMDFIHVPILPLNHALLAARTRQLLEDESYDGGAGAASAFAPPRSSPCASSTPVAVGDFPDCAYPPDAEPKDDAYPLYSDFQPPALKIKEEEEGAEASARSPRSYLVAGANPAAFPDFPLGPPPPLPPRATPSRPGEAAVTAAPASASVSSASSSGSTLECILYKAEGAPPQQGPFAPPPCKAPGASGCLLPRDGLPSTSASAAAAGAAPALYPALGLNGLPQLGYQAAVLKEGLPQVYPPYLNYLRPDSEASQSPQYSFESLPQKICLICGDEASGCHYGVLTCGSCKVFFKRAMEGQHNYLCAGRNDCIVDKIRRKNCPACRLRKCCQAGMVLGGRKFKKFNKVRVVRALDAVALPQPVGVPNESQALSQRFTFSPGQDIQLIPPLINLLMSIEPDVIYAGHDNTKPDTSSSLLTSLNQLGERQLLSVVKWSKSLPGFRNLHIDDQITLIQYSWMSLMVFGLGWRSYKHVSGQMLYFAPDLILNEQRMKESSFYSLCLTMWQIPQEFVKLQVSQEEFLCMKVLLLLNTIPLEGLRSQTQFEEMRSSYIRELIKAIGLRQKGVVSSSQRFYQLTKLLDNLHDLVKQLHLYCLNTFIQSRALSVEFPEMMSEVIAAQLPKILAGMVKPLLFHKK
How it was run: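 Inhibition of R5020-induced (1 nM final) beta-lactamase reporter signal in PR-UAS-bla HEK293T cells was scored by FRET fluorescence after overnight (16 hr) compound treatment.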

[3] = qHTS assay to identify small molecule antagonists of the progesterone receptor (PR) signaling pathway - cell viability counter screen (AID 1346798); also: series mostly up to about 92 µM; nearly all actives have a fitted effect of over 50% in size
How it was run: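 ATP content as viability readout: CellTiter-Glo luminescence, 30 min room temperature, in PR-UAS-bla HEK293T cells after 16 hr compound/R5020 treatment at 37C and 5% CO2.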

[4] = qHTS assay to identify small molecule agonists of the progesterone receptor (PR) signaling pathway - cell viability counter screen (AID 1346799; calls by dose curve; also: nearly all actives have a fitted effect of over 45% in size)
How it was run: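 Cytotoxicity in PR-bla HEK293T cells: 16 h compound, 37C; CellTiter-Glo added post-FRET read; luminescence after 30 min RT.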

[5] = qHTS assay to identify small molecule antagonists of the TGF-beta/Smad signaling pathway - cell viability counter screen (AID 1346824); also: nearly all actives have a fitted effect of over 50% in size
How it was run: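 SBE-bla HEK 293T cells, incubated overnight, then compound plus 0.25 ng/mL TGF-beta1 (stock added) for 5 hr at 37 C. Viability was read in the same wells by CellTiter-Glo luminescence after 30 min at room temperature.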

[6] = qHTS assay to identify small molecule agonists of the TGF-beta/Smad signaling pathway (AID 1346859; active = well fitted activation curve with a large enough effect in the signal ratio in the repeat runs, not every such curve was filed as active; the % refers to the signal ratio; also: series mostly up to about 77 µM)
How it was run: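 Stable Smad binding element-beta-lactamase HEK 293T cells; 5 hr compound exposure at 37 C under 5% CO2; 2 hr room-temperature substrate step; fluorescence excited at 405 nm, collected at 460 nm and 530 nm.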

[7] = biological target: Thyrotropin-releasing hormone receptor (Homo sapiens) (UniProt P34981); assay: qHTS assay to identify small molecule antagonists of the thyrotropin-releasing hormone receptor (TRHR) signaling pathway (AID 1346877; active = well fitted inhibition curve with a large enough effect in the repeat runs, not every such curve was filed as active; also: series mostly up to about 51 µM)
Thyrotropin-releasing hormone receptor (Homo sapiens), sequence (P34981 whole entry, looked up): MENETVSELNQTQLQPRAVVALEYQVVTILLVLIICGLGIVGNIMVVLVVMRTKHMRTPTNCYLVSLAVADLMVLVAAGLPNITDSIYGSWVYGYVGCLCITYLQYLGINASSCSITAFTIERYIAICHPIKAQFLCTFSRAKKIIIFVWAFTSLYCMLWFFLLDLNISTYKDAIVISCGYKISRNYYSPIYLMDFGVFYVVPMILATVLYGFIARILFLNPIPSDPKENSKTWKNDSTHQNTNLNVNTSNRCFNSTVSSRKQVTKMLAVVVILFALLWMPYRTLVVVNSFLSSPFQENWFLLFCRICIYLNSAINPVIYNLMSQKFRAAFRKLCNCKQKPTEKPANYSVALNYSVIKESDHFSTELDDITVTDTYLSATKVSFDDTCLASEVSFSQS
How it was run: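 Antagonist mode: after a 5 min room-temperature compound exposure, cells were stimulated with 1 nM (final) TRH. Dye-loaded TRHR-HEK293 cells were used, and calcium-dependent fluorescence was followed for 3 min, with 15-point titrations run in triplicate.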

[8] = biological target: Thyrotropin-releasing hormone receptor (Homo sapiens) (UniProt P34981); assay: qHTS assay to identify small molecule agonists of the thyrotropin-releasing hormone receptor (TRHR) signaling pathway (AID 1346891; calls by dose curve;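 also: HEK293 cells expressing TRHR with calcium dye readout; series mostly up to about 58 µM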)
How it was run: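 In 1536-format, 1500 TRHR-Hek293 cells per well grew 18 h, took up calcium dye for 2 h at 37 °C, received compound, and were read kinetically; 15-point titrations, triplicates.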

[9] = Human pregnane X receptor (PXR) small molecule agonists, qHTS cell viability counter screen (AID 1346977); also: nearly all actives have a fitted effect of over 50% in size
How it was run: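 Readout is CellTiter-Fluor fluorescence from PXR-Luc HepG2 cells. Plated cells rested 5hr, then were treated with compounds for 24hr at 37C and 5% CO2, with reagent present during the last hour.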

[10] = Caspase-3/7 induction in HepG2 cells by small molecules, qHTS assay (AID 1346978); also: nearly all actives have a fitted effect of over 15% in size
How it was run: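 Wild-type HepG2 cells, 2,000/well, settled 5 hr at 37 C and 5% CO2, then compound-treated for 17 hr; caspase-3/7 activity read by luminescent Caspase-Glo 3/7 after 30 min at room temperature.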

[11] = Caspase-3/7 induction in CHO-K1 cells by small molecules, qHTS cell viability counter screen (AID 1346979); also: nearly all actives have a fitted effect of over 35% in size
How it was run: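 To flag cytotoxic compounds, treated CHO-K1 wild-type cells were given CellTiter-Fluor at 16hr and read fluorescently after 1hr at 37C; the caspase-3/7 luminescence was measured in these same wells.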

[12] = Caspase-3/7 induction in CHO-K1 cells by small molecules, qHTS assay (AID 1346980); also: nearly all actives have a fitted effect of over 15% in size
How it was run: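 Wild-type CHO-K1 cells exposed to compounds for 17hr at 37 C, 5% CO2. Caspase-3/7 activity then measured by Caspase-Glo 3/7 luminescence after 30min at room temperature.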

[13] = Caspase-3/7 induction in HepG2 cells by small molecules, qHTS cell viability counter screen (AID 1346981); also: series mostly up to about 92 µM; nearly all actives have a fitted effect of over 30% in size
How it was run: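 CellTiter-Fluor fluorescence measured viability in the same wells used for Caspase-Glo 3/7. HepG2 (wild type) at 2,000 cells/well were pre-incubated 5 hr, dosed, and given reagent at 16 hr, with 1 hr further at 37C.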

[14] = biological target: Nuclear receptor subfamily 1 group I member 2 (Homo sapiens) (UniProt O75469); assay: Human pregnane X receptor (PXR) small molecule agonists, qHTS assay (AID 1346982); also: nearly all actives have a fitted effect of over 35% in size
Nuclear receptor subfamily 1 group I member 2 (Homo sapiens), sequence (O75469 whole entry, looked up): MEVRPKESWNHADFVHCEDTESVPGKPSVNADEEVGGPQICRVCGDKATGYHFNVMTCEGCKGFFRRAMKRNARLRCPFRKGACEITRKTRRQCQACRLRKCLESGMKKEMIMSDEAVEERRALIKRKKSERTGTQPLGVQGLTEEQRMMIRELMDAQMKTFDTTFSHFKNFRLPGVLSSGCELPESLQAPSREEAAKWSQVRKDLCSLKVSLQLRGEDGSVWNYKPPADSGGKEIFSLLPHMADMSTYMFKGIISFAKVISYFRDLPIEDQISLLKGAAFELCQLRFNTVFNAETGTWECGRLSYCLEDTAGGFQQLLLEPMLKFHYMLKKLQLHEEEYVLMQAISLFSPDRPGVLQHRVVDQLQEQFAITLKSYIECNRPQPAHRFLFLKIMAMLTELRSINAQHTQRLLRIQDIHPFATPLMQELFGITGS
How it was run: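 Agonist mode: luminescence from ONE-Glo after 24 h compound exposure at 37C in HepG2 cells carrying hPXR-responsive CYP3A4 luciferase, plated in charcoal-stripped serum medium 5 h beforehand.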

[15] = biological target: Nuclear receptor subfamily 1 group I member 2 (Rattus norvegicus) (UniProt Q9R1A7); assay: Rat pregnane X receptor (rPXR) activation by small molecules, qHTS assay (AID 1346983); conditions: rPXR luciferase reporter cells, One-Glo luminescence, 24 h; stronger effect = higher value; also: nearly all actives have a fitted effect of over 20% in size
Nuclear receptor subfamily 1 group I member 2 (Rattus norvegicus), sequence (Q9R1A7 whole entry, looked up): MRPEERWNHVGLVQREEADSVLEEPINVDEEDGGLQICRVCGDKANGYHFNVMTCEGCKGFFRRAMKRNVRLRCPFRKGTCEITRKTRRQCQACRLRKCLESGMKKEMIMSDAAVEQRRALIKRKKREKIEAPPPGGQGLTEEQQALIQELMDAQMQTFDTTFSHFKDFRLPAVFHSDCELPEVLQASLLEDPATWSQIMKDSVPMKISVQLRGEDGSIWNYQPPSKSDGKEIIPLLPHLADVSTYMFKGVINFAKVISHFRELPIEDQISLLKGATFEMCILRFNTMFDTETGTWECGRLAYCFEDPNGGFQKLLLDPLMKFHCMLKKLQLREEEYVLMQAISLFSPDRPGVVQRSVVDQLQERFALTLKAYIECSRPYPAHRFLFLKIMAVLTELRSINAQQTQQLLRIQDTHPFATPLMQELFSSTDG
How it was run: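 Cell-based rPXR activation assay: rPXR cells, 2,000 per well, rested 5hr at 37 C, then exposed to compounds in DMSO for 24 hr at 37 C. Luciferase activity read by One-Glo luminescence after 30 min at room temperature.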

[16] = biological target: Nuclear receptor subfamily 1 group I member 2 (Homo sapiens) (UniProt O75469); assay: CYP3A4 induction through human pregnane X receptor (PXR) by small molecules, qHTS assay (AID 1346984); also: nearly all actives have a fitted effect of over 40% in size
How it was run: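 Read-out is luminescence after One-Glo addition, following a 3 hr, 37C incubation with Luciferin-IPA CYP3A4 substrate (3uM final). Before that, compounds were on DPX-2 cells (HepG2 co-transfected with PXR element plus CYP3A4-promoter luciferase) for 24 hr at 37C.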

[17] = biological target: Nuclear receptor subfamily 1 group I member 2 (Homo sapiens) (UniProt O75469); assay: Human pregnane X receptor (PXR) activation by small molecules, qHTS assay (AID 1346985); also: nearly all actives have a fitted effect of over 40% in size
How it was run: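 DPX-2 cells (HepG2 co-transfected with a PXR response element and a CYP3A4-promoter luciferase construct) were seeded at 2,000 per well, rested 5 hr at 37C, then exposed to DMSO-dissolved compounds for 24 hr. Activation was read as luciferase luminescence.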

[18] = qHTS assay to identify small molecule agonists of the TGF-beta/Smad signaling pathway - cell viability counter screen (AID 1346829); also: top concentration of the series differs between compounds; nearly all actives have a fitted effect of over 45% in size
How it was run: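 HEK 293T SBE-bla line, 5 hr compound exposure at 37 C, multiplexed CellTiter-Glo viability read by luminescence.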

[19] = biological target: Progesterone receptor (Homo sapiens) (UniProt P06401); assay: qHTS assay to identify small molecule agonists of the progesterone receptor (PR) signaling pathway (AID 1346784; calls by dose curve; also: nearly all actives have a fitted effect of over 30% in size; also: potency is read from the fitted curve at half-maximal effect)
How it was run: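 Using charcoal-stripped serum (2%) to limit endogenous steroids, PR-UAS-bla HEK 293T cells received compounds for 16 hr at 37C after 6 hr plating; beta-lactamase FRET fluorescence was recorded following 2 hr substrate loading at room temperature.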
% is scaled to controls: 0 for no effect and ±100 for the full control effect.

CCCCC(CC)COC(=O)c1ccccc1O (configuration not stated)
inactive: Potency [1] | Potency [2] | Potency [3] | Potency [4] | Potency [5] | outcome [6] | outcome [7] | outcome [8] | Potency [9] | Potency [10] | Potency [11] | outcome [12] | Potency [13] | Potency [14] | max activation [15] -4.33% | Potency [16] | Potency [17]

CCS(=O)(=O)c1ccc(OC)c(C(=O)OC)c1
inactive: Potency [1] | Potency [3] | Potency [4] | Potency [5] | outcome [18] | outcome [6] | outcome [7] | Potency [9] | Potency [10] | Potency [11] | outcome [12] | Potency [13] | Potency [14]

N#Cc1ccc(C2CCCc3cncn32)cc1 (configuration not stated)
inactive: Potency [1] | Potency [2] | Potency [3] | Potency [4] | Potency [5] | outcome [6] | outcome [7] | outcome [8] | Potency [9] | Potency [10] | Potency [11] | outcome [12] | Potency [14]

CN1CCN(c2cc3c(cc2F)c(=O)c(C(=O)O)cn3-c2ccc(F)cc2)CC1
active: Potency [19] 29.8 µM
inactive: Potency [1] | Potency [3] | Potency [4] | Potency [5] | outcome [18] | outcome [7] | Potency [9] | Potency [10] | Potency [11] | outcome [12] | Potency [13] | Potency [14] | max activation [15] -3.97% | Potency [16] | Potency [17]

COc1ccc2c(c1)CCCC2=O
inactive: Potency [1] | Potency [19] | Potency [2] | Potency [3] | Potency [4] | Potency [5] | outcome [6] | Potency [9] | Potency [10] | Potency [11] | outcome [12] | Potency [13] | Potency [14]
